PubChem BioAssay (NCI)
The panel holds about 83,000 compounds, 20% with a hit somewhere; the sample as a whole holds those more often.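 Testing used 96-well plates and a 48-hour single-concentration exposure. Example: -40 means 40% of the starting cells died.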 Unmarked numbers belong to inactive results. Active and inactive are the calls of the source. Rule for the calls: active = growth percent below 10; inactive = the rest.

tested on: HL-60(TB) leukemia; test: NCI-60 one-dose screen, 48 h (100 = growth as untreated, 0 = no growth, -100 = all killed); conditions: 10 µM unless noted

Row | SMILES | growth
1 | NC1=CC(=O)c2ccccc2C1=O | 81.6%
2 | O=S(=O)(O)c1ccc(F)cc1 | 93.8%
3 | COc1ccccc1NC(=O)C1=C(C)NC(C)=C(C(=O)Nc2ccccc2OC)C1c1cccc([N+](=O)[O-])c1 | 66.7%
4 | Cc1cc(NS(=O)(=O)c2ccc(NC(=O)COc3ccc(-c4cc5ccccc5[nH]4)cc3)cc2)no1 | 7.86% (active)
5 | O=C1CCCCCCCCC(O)C(O)CCCC(c2cccs2)O1 (stereo not given) | 77.9%
6 | COc1cc2ncnc(-n3ncc4cc(NC(=O)Nc5ccccc5)ccc43)c2cc1OC | -15.9% (active)
7 | O=C(NC1CCC(Br)CC1)C1CCCC(S(=O)(=O)NC2CCCCC2)C1 (stereo not given) | 4.46% [25 µM] (active)
8 | Cc1nc(NC(=O)COc2ccc(/C=C3\Cc4ccc(Cl)cc4C3=O)cc2)sc1C | 86.5%
9 | CNc1ccc(Br)cc1-c1n[nH]c(=O)[nH]c1=O | 104%
10 | CCCCN(CCCC)C(=N)c1ccnc2ccccc12 | 64.8%
11 | O=C1c2cc(Br)ccc2Oc2cc([N+](=O)[O-])ccc2N1c1ccc(I)cc1F | 81.2%
12 | CC(=O)NCc1cc(C)c(C)cc1C | 99.2%
13 | Cc1cc(N2CCOCC2)nc(N(CCNc2ccnc3cc(Cl)ccc23)Cc2cccs2)n1 | -63.2% (active)
14 | COc1cc(C2CC(c3ccc(Cl)cc3)=NN2C(C)=O)ccc1Oc1ccnc2cc(Cl)ccc12 (stereo not given) | 110%
15 | O=C(Cc1ccc(F)cc1)c1ccccc1 | 108%
16 | C=C(C)[C@@H]1C[C@H](O)Cc2cc(Cl)cc(Cl)c2N1 | 112%
17 | COc1ccc(/C(C)=C(\c2ccc(Cl)cc2)c2ccc(OCCN(C)C)cc2)cc1F | 58.2%
18 | O=C(NNC(=O)c1nc2cc(F)ccc2n2cccc12)c1cnccn1 | 17.8%
19 | COc1ccc(-c2nc3sccn3c2/C=C/C(=O)c2cc(F)cc(F)c2)cc1 | 60.4%
20 | CCOC(=O)CCN(c1c(Cl)ssc1=O)C(C)C | 101%

Row | SMILES | growth
21 | Cc1nc2nc(SCC(=O)O)[nH]c2c(=O)[nH]1 | 94.7%
22 | COc1cc2c(cc1OC)-c1ccc3cc4c(cc3c1N(CCCn1ccnc1)C2)OCO4 | 3.45% (active)
23 | CCCCOC(=O)/C=C\C(=O)NC(N)=O | 56.8%
24 | CN1CCCN(C(c2ccccc2)c2ccc(Cl)cc2)CC1 (stereo not given) | 93.5%
25 | COc1cc2nc(Cl)nc(Nc3cccc(C(=O)/C=C/c4ccccc4)c3)c2cc1OC | 70.1%
26 | Cc1ccc(-c2nc3nc(-c4ccccc4)nc(N4CCN(S(=O)(=O)c5ccccc5)CC4)c3o2)cc1 | 107%
27 | C#Cc1cccc(Nc2ncnc3cc4c(cc23)OCCOCCOCCO4)c1 | 88.1%
28 | CNC(=O)c1cc(Oc2ccc3nc(NC(=O)Nc4ccc(Cl)c(C(F)(F)F)c4)sc3c2)ccn1 | 97.2%
29 | O=C(Nc1ccc(F)cc1)c1cc2cc(Nc3nc(-c4ccccc4)nc4ccccc34)ccc2oc1=O | 102%
30 | CCCCCCCCCCCCNC(=O)[C@H]1CSC(c2cc(Br)cs2)N1 (stereo not given in full) | -36.9% (active)
31 | C#CCO[C@H]1CC[C@H](OCC#C)[C@@H]2[C@H]1[C@H]1C[C@@H]3[C@@]4(C)CCC[C@@](C)(C(=O)OC)[C@@H]4CC[C@@]23C=C1C(C)C | 78.1%
32 | CN1CCN(Cc2ccc(NC(=O)c3[nH]ncc3Nc3ccnc4ccnn34)cc2)CC1 | 45.5%
33 | COc1ccc(C2C3CCc4ccccc4C3=NN2C(=O)c2cc(OC)c(OC)c(OC)c2)cc1O (stereo not given) | 84.7%
34 | Nc1ccc(Br)cn1 | 75.5%
35 | COc1cc2c(cc1OC)C(=O)C(CC1CCN(C(=O)Nc3ccc(C)cc3)CC1)C2 (stereo not given) | 125%
36 | COc1cccc(Cn2cc3c(c2)-c2oncc2CC3)c1 | 1.64% (active)
37 | CCN(CC)CCCC(C)NC(=S)N/N=C(\C)c1ccccn1 (stereo not given) | -3.79% (active)
38 | CCOC(=O)c1sc(N)nc1-c1ccccc1 | 98.3%
39 | Nc1ncc(-c2ccc(C(F)(F)F)cc2)c(NC2CCCCCC2)n1 | 16.8%
40 | O=C(c1ccccc1)N(CCCl)C(=O)N(CCCl)C(=O)c1ccccc1 | 90.6%
